# Reference: PubChem BioAssay (Tox21)
# Results filed as inconclusive are left out. A call without a number means that no potency is given here. The source made the active and inactive calls. Calls follow the shape of the dose curve; as a rule, active = well fitted activation curve with a large enough effect in the repeat runs; inconclusive = weak or mixed curves; inactive = flat fitted curve, though single readings scatter.
# Assay: A CellTox Green Cytotoxicity Assay to monitor cytotoxicity in HEK293 cells - 24 hour (AID 1224875); also: nearly all actives have a fitted effect of over 45% in size
# Conditions: CellTox Green fluorescence; series mostly up to 76.8 µM; activity change: at the top concentration
# Method in brief: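 Real-time, in one plate: 600 HEK293 cells/well with dead-cell DNA dye, pinned compound after 5 h, 37 C incubation over 40 h; viable cells give no appreciable fluorescence.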
Compound,Potency,activity change
CC1=C(/C=C/C(C)=C/C=C/C(C)=C/CO)C(C)(C)CCC1,inactive,
COC(=O)c1ccccc1O,inactive,
Oc1ccc2ccccc2c1N=Nc1ccccc1,,3.15% (inactive)
C[C@@H](O)[C@H]1C(=O)N2C(C(=O)O)=C(S[C@@H]3CN[C@H](C(=O)N(C)C)C3)[C@H](C)[C@H]12,inactive,
C=C1CC[C@H](O)CC1=C/C=C1\CCC[C@]2(C)[C@@H]([C@H](C)/C=C/[C@H](C)C(C)C)CC[C@@H]12,inactive,
CCc1ccc(O)cc1,inactive,
COC(=O)c1ccc(C(=O)OC)cc1,inactive,
OCC#CCO,,-7.65% (inactive)
CN(C)c1cccc(O)c1,inactive,
COCC(=O)O,inactive,
CC1=CC[C@H]2C[C@@H]1C2(C)C,inactive,
CC(C)(C)C1CCC(O)CC1 (stereo not drawn),inactive,
O=S(=O)(O)c1cc(S(=O)(=O)O)c2c(N=Nc3ccccc3)c(O)ccc2c1,inactive,
CC#C[C@]1(O)CC[C@H]2[C@@H]3CCC4=CC(=O)CCC4=C3[C@@H](c3ccc(N(C)C)cc3)C[C@@]21C,inactive,
S=c1nc[nH]c2nc[nH]c12,inactive,
O=C(Cl)c1c(Cl)c(Cl)c(C(=O)Cl)c(Cl)c1Cl,inactive,
Nc1nc2ncc(CNc3ccc(C(=O)N[C@@H](CCC(=O)O)C(=O)O)cc3)nc2c(=O)[nH]1,inactive,
CC1Cc2ccccc2N1NC(=O)c1ccc(Cl)c(S(N)(=O)=O)c1 (stereo not drawn),inactive,
CCCCCCCCCCCCOCC1CO1 (stereo not drawn),,-5.56% (inactive)

Compound,Potency,activity change
CC(C)n1c(/C=C/[C@@H](O)C[C@@H](O)CC(=O)O)c(-c2ccc(F)cc2)c2ccccc21,,7.11% (inactive)
NC(=O)NNc1ccccc1,inactive,
O=C(c1cc(O)c(O)c(O)c1)c1ccc(O)c(O)c1O,inactive,
O=C(Oc1ccccc1)c1ccc(O)cc1,inactive,
CCc1ccccc1O,inactive,
Cc1cc(O)cc(C)c1Cl,inactive,
CCOC(=O)/C=C\C(=O)OCC,inactive,
CC1=C(CC(=O)O)c2cc(F)ccc2/C1=C\c1ccc(S(C)=O)cc1 (stereo not drawn),inactive,
Nc1cc(-c2ccncc2)c[nH]c1=O,inactive,
CCCCCCCCCCC=CC1CC(=O)OC1=O (stereo not drawn),inactive,
C=CC(=O)OCCCCCCCC(C)C,inactive,
CCCCOCCOCCOC(=O)CCCCC(=O)OCCOCCOCCCC,inactive,
O=C(O)c1ccc([N+](=O)[O-])cc1,inactive,
CC1(C)CC(N=C=O)CC(C)(CN=C=O)C1 (stereo not drawn),inactive,
NC(=O)/N=N/C(N)=O,inactive,
CNC[C@H](O)[C@@H](O)[C@H](O)[C@H](O)CO,inactive,
CC(=O)Nc1ccc(C(=O)O)cc1,inactive,
O=C1O[C@H](CO)[C@@H](O)[C@H](O)[C@H]1O,inactive,
C=C(C)C(=O)OCCCCCC,inactive,
